Measurements published in the supplement of paper PMC11732987, “Enantioselective OTUD7B fragment discovery through chemoproteomics screening and high-throughput optimisation” (Communications Chemistry, 2025).

What was measured:
Test in all cases: log2 ratio of Biotin-Ahx-Ub-VS probe labelling (fragment/DMSO); higher = less target engagement (more negative = stronger competition), active = hit call of the paper (q ≤ 0.05, log2 ratio ≤ -1)
Conditions in all cases: compound concentration: 200 uM; treatment time: 3 h
USP9X = USP9X (UniProt Q93008)
USP9X, sequence (Q93008 whole entry, the tested form may be a part): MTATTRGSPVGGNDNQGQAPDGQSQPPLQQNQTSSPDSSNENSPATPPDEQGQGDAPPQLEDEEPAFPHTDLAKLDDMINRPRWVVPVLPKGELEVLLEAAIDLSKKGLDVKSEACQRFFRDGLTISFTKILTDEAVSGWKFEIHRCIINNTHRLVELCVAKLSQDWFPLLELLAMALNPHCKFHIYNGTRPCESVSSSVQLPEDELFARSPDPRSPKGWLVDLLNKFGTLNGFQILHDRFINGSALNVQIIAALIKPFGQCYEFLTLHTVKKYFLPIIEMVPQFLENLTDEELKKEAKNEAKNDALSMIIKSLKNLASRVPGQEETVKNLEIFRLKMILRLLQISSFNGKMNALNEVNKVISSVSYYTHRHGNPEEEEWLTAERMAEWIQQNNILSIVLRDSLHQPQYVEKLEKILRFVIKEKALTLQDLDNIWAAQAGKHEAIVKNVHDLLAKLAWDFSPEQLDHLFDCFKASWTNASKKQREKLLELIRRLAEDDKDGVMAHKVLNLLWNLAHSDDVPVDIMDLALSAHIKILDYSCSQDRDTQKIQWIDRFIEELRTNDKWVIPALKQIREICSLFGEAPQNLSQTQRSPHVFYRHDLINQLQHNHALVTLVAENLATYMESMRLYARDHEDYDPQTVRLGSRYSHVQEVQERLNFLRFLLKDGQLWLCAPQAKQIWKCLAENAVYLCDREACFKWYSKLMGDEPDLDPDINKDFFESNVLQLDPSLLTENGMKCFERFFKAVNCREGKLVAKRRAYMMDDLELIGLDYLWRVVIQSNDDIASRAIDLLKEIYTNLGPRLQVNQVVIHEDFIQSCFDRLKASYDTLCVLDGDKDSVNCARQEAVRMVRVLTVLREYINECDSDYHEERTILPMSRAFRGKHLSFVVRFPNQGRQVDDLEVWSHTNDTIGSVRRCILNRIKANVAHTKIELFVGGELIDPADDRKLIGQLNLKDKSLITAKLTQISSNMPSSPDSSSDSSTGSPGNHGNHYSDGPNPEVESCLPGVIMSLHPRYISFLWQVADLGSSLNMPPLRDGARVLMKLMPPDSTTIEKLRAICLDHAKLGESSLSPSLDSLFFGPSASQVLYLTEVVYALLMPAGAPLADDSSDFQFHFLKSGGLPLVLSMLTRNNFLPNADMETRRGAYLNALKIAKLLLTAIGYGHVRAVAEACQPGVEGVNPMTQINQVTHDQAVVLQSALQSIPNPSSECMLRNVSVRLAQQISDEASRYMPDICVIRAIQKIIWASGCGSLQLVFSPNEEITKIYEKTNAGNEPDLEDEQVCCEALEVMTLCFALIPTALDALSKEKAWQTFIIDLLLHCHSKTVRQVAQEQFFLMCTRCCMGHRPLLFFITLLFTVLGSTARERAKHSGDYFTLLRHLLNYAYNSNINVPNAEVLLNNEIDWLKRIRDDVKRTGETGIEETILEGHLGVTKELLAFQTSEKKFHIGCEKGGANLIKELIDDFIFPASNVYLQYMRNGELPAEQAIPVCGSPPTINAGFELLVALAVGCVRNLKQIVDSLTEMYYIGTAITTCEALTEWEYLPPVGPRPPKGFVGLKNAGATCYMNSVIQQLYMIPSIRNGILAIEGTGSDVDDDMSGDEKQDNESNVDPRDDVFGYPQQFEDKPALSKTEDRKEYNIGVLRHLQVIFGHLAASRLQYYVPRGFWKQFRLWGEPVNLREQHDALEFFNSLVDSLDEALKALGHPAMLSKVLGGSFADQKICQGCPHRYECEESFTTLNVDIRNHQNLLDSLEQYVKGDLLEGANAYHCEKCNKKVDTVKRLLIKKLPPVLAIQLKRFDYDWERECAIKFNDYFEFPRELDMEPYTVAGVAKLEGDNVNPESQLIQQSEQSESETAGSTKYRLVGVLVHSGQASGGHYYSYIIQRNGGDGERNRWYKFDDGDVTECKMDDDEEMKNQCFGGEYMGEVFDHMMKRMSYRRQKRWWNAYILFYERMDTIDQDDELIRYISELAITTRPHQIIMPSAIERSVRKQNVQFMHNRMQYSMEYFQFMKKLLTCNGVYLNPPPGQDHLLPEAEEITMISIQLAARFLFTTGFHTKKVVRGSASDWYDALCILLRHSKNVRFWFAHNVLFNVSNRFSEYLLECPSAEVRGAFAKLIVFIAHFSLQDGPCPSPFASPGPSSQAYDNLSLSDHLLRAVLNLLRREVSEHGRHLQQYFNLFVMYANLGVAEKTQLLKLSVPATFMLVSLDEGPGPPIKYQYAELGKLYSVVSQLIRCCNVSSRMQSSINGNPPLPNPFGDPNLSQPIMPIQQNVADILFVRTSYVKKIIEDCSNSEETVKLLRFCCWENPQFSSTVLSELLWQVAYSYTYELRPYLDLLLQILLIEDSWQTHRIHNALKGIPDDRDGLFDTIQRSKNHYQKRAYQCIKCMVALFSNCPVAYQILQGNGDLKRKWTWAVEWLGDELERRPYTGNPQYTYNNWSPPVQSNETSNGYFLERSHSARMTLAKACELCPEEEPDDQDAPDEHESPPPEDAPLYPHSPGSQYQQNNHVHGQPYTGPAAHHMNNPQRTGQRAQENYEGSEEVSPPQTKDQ
In short: (§1)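 HEK293T lysate (495 µg per sample, in Tris/CHAPS/IGEPAL buffer with protease inhibitors) was exposed in triplicate for 3 h to fragment at 200 µM or to vehicle, then to Biotin-Ahx-Ub-VS at 0.5 µM final for 1 h. Labelled DUBs were enriched on NeutrAvidin, digested with LysC and trypsin, and analysed by diaPASEF LC-MS/MS. Spectronaut label-free quantities were normalised to the global median, and values are average log2 ratios of fragment over vehicle from an unpaired t-test. Only proteins with ≥2 unique peptides were used.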

UniProt O00487 = target: UniProt O00487
In short: as §1

UniProt O00507 = target: UniProt O00507
UniProt O00507, sequence (O00507 whole entry): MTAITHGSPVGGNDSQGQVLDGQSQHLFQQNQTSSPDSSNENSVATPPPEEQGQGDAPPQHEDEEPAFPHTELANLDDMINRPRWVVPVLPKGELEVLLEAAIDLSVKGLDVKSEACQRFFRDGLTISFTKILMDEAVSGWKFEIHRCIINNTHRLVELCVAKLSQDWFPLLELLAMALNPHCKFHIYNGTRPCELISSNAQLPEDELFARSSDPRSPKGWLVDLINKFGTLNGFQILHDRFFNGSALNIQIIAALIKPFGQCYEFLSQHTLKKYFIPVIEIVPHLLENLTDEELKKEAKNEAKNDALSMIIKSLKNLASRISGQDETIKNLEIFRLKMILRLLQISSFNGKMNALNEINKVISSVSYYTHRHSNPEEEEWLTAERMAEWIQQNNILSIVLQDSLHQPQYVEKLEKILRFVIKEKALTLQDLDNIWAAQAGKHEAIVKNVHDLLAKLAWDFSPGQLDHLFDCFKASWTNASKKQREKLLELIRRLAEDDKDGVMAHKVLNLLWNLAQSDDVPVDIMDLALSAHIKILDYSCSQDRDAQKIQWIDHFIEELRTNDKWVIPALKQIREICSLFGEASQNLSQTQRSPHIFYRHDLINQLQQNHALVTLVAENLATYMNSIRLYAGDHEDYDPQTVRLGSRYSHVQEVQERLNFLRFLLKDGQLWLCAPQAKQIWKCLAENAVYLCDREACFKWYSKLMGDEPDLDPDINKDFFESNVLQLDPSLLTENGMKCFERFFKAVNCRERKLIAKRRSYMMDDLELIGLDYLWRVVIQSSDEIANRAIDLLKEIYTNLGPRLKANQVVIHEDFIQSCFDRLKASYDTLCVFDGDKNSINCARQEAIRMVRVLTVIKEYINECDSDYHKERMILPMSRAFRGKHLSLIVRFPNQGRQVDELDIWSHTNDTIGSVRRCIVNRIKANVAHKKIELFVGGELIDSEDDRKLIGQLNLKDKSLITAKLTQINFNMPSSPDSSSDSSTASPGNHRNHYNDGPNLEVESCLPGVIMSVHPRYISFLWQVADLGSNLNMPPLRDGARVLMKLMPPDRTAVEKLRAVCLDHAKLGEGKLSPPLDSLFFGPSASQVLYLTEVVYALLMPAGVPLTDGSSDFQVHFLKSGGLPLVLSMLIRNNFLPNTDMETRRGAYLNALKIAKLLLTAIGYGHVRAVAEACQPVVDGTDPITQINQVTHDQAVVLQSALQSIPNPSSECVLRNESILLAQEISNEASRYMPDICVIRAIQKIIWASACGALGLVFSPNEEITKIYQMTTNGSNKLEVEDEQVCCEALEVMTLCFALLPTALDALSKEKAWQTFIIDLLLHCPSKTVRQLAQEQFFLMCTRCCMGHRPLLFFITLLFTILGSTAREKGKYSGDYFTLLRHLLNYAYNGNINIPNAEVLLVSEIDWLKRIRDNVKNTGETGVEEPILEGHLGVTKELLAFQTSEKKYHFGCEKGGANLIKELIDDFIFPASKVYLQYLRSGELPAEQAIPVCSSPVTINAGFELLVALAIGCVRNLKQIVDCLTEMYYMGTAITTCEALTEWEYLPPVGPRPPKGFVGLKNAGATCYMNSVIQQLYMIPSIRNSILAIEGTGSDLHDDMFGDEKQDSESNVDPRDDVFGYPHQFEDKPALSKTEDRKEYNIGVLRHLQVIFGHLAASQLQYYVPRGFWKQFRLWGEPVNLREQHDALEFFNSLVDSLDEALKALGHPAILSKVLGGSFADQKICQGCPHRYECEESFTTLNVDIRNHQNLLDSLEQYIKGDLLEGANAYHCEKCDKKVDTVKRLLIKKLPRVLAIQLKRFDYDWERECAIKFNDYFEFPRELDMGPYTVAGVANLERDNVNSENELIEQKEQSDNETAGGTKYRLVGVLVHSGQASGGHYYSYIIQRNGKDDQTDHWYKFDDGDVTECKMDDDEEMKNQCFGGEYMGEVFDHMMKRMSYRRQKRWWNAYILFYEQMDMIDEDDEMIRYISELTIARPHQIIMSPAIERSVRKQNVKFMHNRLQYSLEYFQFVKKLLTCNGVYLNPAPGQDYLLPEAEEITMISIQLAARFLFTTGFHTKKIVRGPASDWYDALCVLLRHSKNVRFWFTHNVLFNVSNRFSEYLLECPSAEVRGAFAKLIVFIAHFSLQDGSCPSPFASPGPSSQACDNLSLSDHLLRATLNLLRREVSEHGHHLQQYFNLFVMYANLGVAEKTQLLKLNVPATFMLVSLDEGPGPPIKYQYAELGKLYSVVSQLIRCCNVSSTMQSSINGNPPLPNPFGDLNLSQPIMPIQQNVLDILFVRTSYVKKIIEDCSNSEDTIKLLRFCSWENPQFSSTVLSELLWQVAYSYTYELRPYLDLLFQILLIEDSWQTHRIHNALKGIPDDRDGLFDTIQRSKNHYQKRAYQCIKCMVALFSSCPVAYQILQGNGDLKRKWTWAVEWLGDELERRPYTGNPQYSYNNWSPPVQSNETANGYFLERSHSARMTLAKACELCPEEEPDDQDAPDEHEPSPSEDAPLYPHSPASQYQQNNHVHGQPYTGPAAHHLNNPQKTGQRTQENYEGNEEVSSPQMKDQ
In short: as §1

UniProt P51784 = target: UniProt P51784
In short: as §1

UniProt Q5T2D3 = target: T1, UniProt Q5T2D3
T1 sequence (whole entry): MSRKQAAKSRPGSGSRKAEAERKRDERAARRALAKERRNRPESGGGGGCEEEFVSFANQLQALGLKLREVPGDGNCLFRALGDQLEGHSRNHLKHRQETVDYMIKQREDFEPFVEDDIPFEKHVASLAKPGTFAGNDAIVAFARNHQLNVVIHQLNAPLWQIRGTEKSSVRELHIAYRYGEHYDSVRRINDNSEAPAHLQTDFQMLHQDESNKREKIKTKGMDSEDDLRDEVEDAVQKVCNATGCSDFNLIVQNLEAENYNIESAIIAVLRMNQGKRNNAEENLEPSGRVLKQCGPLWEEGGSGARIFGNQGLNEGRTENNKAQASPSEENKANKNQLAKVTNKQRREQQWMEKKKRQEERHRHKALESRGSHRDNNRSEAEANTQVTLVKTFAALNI
In short: as §1

UniProt Q8TE49 = target: T2, UniProt Q8TE49
T2 sequence (whole entry): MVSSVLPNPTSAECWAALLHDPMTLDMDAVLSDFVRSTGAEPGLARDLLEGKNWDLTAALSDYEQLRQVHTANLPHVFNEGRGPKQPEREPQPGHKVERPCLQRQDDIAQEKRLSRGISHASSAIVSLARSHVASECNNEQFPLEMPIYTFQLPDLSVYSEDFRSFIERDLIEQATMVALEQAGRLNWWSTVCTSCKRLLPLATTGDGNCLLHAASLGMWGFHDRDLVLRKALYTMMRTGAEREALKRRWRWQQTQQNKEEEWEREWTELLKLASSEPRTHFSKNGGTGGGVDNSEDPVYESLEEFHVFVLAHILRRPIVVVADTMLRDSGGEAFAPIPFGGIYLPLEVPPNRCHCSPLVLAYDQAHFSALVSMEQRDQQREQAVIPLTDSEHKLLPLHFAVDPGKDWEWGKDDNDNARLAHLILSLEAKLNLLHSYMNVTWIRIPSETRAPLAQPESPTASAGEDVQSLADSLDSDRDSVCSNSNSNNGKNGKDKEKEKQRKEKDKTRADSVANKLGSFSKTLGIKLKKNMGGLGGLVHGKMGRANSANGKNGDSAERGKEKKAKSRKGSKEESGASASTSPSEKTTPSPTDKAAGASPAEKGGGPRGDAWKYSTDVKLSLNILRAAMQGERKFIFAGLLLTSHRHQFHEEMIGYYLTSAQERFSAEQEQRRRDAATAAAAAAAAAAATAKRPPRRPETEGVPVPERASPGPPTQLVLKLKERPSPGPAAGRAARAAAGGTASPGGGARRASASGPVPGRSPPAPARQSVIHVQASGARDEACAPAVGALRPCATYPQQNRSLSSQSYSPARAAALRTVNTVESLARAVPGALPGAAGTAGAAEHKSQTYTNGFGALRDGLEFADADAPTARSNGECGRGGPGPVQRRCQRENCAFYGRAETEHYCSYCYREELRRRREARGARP
In short: as §1

UniProt Q9P2H5 = target: T3, UniProt Q9P2H5
T3 sequence (whole entry): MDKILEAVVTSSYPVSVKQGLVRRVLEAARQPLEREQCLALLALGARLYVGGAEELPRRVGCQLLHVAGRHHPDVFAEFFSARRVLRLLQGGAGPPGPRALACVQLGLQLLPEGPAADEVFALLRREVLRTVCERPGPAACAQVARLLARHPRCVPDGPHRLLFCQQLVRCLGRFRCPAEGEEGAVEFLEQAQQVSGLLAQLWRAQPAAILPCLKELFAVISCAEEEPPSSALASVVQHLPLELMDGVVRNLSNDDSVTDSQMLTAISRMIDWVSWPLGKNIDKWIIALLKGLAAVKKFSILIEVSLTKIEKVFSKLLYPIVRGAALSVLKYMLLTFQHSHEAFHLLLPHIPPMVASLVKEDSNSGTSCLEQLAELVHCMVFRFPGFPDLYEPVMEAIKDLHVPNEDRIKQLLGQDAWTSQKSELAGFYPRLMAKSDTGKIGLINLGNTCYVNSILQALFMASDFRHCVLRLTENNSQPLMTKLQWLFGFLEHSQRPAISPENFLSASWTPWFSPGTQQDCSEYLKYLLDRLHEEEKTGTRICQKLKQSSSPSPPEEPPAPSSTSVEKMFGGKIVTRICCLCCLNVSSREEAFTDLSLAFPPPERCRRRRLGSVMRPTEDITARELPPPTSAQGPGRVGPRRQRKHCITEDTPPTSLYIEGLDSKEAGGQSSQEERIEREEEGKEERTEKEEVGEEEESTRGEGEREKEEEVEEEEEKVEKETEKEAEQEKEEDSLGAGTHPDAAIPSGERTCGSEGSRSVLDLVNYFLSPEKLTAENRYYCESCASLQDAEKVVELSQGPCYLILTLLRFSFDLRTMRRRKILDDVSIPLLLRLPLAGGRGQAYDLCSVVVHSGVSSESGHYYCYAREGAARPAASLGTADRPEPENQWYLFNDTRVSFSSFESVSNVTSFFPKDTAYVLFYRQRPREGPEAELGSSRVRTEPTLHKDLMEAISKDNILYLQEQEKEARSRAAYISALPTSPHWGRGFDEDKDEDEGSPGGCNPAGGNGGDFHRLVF
In short: as §1

UniProt Q9UGI0 = target: T4, UniProt Q9UGI0
T4 sequence (whole entry): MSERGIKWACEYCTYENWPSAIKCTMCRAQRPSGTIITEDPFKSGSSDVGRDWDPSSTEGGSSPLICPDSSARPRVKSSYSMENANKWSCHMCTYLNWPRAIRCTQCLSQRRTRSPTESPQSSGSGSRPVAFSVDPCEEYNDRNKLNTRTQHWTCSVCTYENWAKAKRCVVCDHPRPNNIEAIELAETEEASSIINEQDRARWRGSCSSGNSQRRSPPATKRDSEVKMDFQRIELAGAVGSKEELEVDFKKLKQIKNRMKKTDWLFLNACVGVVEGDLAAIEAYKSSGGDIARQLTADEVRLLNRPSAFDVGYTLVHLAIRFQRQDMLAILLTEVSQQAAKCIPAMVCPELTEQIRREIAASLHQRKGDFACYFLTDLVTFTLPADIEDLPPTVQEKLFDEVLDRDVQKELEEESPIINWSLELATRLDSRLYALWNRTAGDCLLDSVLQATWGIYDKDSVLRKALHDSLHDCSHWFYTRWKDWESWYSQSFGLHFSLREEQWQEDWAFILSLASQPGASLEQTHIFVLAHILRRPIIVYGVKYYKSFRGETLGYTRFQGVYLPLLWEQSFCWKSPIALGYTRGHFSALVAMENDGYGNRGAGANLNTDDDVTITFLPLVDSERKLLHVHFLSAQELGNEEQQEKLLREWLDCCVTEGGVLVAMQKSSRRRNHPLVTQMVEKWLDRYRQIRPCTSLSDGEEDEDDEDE
In short: as §1

YOD1 = target: T5, YOD1 (UniProt Q5VVQ6)
T5 sequence (whole entry): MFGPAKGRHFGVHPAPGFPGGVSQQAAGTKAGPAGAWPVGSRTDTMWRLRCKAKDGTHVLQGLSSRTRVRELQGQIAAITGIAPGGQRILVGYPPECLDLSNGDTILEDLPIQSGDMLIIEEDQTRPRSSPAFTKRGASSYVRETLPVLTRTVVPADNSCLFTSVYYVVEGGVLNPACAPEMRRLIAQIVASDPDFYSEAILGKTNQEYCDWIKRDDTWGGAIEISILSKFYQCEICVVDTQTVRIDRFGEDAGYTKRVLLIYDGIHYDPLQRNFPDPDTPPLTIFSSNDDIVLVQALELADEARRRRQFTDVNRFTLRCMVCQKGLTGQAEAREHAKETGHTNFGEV
In short: as §1

Measured: log2 ratio of Biotin-Ahx-Ub-VS probe labelling

N#Cc1ccc(Cl)cc1NC(=O)CCl
inactive: USP9X -0.0196 | UniProt O00487 0.0781 | UniProt O00507 -0.451 | UniProt P51784 0.0676 | UniProt Q5T2D3 -0.0728 | UniProt Q8TE49 -0.577 | UniProt Q9P2H5 0.0403 | UniProt Q9UGI0 -0.441 | YOD1 0.0565
